Experimental data from PubChem BioAssay (NCATS).
Results filed as inconclusive are left out. Unless noted, the call rests on the fitted dose curve; in most records, active means well fitted curve in either direction with a large enough effect (not every such curve was filed as active); inconclusive means small, poorly fitted or top-dose-only effect, or another doubt; inactive means flat fitted curve, though single readings scatter.

How the values were obtained:
[1] = AP1 Signaling Pathway (AID 357); conditions: ME-180 AP-1-bla reporter, EGF-induced, beta-lactamase ratio, 5 h; at 17.2 µM (top of the series) unless noted;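 further: ME-180 reporter cells stimulated with EGF at its EC50 level; on the % scale 0 is the no-effect control and ±100 the full control effect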
Method in brief: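 Cells are seeded overnight, exposed to compound titrations and an EC50 level of EGF for 5 hours at 37 °C, then loaded with CCF4 dye for 2.5 hours. Beta-lactamase activity under the AP-1 element is read as a blue/green ratio.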

[2] = NFAT Signaling Pathway (AID 444); conditions: Jurkat NFAT-bla M1, carbachol, beta-lactamase ratio, 5 h; at 17.2 µM (top of the series) unless noted;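 further: carbachol stimulus at about its EC50 of 1 µM final; on the % scale 0 is the no-effect control and ±100 the full control effect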
Method in brief: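 Jurkat cells with NFAT-driven β-lactamase reporter and co-expressed M1 receptor, stimulated with carbachol (final 1 uM, ~EC50), compound titration, 5 h at 37 °C. CCF4 loaded 1 h at RT; 460/530 nm ratio gave %activity and AC50.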

[3] = Stat Signaling Pathway (AID 446); conditions: ME-180 (cervical carcinoma) SIE beta-lactamase reporter, IL-6 stimulated, 5 h; at 17.2 µM (top of the series) unless noted;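 further: ME-180 cervical cancer cells given 40 pM IL-6 alongside compound; SIE-controlled beta-lactamase reporter measured as 460/530 nm FRET emission ratio; on the % scale 0 is the no-effect control and ±100 the full control effect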
Method in brief: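 FRET read-out (405 nm excitation, 460/530 nm emission) of a beta-lactamase reporter under a STAT-inducible element in ME-180 cervical carcinoma cells. Cells with compound receive 40 pM IL-6 for 5 h. Values are normalised to AC90 stimulation and AC90 JAK-inhibitor controls.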

[4] = biological target: Glucocorticoid receptor (Homo sapiens) (UniProt P04150); experiment: GR-GFP Redistribution (AID 450;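 active means compounds whose dose series gives a full or clear partial fitted curve of increased nuclear translocation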; further: potency means the concentration at half of the fitted maximal effect)
Glucocorticoid receptor (Homo sapiens), sequence (P04150 whole entry, looked up): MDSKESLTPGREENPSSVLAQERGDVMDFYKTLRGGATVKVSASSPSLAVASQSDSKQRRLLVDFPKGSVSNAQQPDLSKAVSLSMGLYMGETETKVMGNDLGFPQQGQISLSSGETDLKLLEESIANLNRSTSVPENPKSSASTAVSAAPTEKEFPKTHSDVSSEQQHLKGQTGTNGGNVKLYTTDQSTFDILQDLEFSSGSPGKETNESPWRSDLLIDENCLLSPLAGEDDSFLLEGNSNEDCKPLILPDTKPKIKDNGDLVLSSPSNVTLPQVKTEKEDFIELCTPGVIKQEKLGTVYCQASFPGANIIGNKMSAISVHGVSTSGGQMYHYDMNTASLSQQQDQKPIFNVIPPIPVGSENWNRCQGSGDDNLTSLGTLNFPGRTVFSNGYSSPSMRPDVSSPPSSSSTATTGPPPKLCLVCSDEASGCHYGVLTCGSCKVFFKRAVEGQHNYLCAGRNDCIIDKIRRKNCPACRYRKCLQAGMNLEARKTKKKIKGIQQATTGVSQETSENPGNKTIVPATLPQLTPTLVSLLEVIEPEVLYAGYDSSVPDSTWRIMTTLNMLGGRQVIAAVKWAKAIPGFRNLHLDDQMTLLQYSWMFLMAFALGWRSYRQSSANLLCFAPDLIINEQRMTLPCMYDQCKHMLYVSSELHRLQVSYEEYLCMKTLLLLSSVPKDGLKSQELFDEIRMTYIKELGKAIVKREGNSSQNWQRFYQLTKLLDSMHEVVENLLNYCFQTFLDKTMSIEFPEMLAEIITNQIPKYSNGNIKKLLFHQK

CCCCc1nc(N2CCOCC2)c(C#N)c2c1COC(C)(C)C2
inactive: activity change, negative = inhibition [1] -27.7% | activity change, negative = inhibition [2] 16.6% | activity, negative = inhibition [3] -1.34% | Potency [4] > 20.6 µM

CCCCn1c(-c2ccc(Cl)cc2)nc2c(=O)n(C)c(=O)[nH]c21
inactive: activity change, negative = inhibition [1] 22.6% | activity change, negative = inhibition [2] -14.1% | activity, negative = inhibition [3] 27.6% | Potency [4] > 20.6 µM

CCOC(=O)c1cc(C)n(Cc2cccc(OC)c2OC)c1C
inactive: activity change, negative = inhibition [1] -16.9% | activity change, negative = inhibition [2] -21.6% | activity, negative = inhibition [3] -14.9% | Potency [4] > 20.6 µM

COCCCNc1nc2c(c(=O)n(C)c(=O)n2C)n1Cc1cccc(OC)c1
inactive: activity change, negative = inhibition [1] -8.39% | activity change, negative = inhibition [2] -4.82% | activity, negative = inhibition [3] -3.35% | Potency [4] > 20.6 µM

CC(=O)N1CCN(C2c3cccc4cccc(c34)C2NS(=O)(=O)c2ccccc2)CC1 (stereo not given)
inactive: activity change, negative = inhibition [1] -3.48% | activity change, negative = inhibition [2] -9.38% | activity, negative = inhibition [3] 2.23% | Potency [4] > 20.6 µM

O=C(c1ccc(-n2cnnn2)cc1)N1CCOCC1
inactive: activity change, negative = inhibition [1] 10.3% | activity change, negative = inhibition [2] -0.0644% | activity, negative = inhibition [3] 12.1% | Potency [4] > 20.6 µM

Cc1cc(SCCC(=O)O)nc2ccccc12
inactive: activity change, negative = inhibition [1] 0.423% | activity change, negative = inhibition [2] -5.26% | activity, negative = inhibition [3] 6.44% | Potency [4] > 20.6 µM

CCOC(=O)c1c(C(C#N)C#N)cc(C)nc1C
inactive: activity change, negative = inhibition [1] 9.21% | activity change, negative = inhibition [2] -6.15% | activity, negative = inhibition [3] 1.48% | Potency [4] > 20.6 µM

COc1ccc(-c2nn3c(-c4ccccn4)nnc3s2)cc1OC
inactive: activity change, negative = inhibition [1] -16.2% | activity change, negative = inhibition [2] -21.8% | activity, negative = inhibition [3] -2.76% | Potency [4] > 20.6 µM

COc1ccc2[nH]c(C)c(C(=O)CN3CCc4cc(OC)c(OC)cc4C3)c2c1
inactive: activity change, negative = inhibition [1] -11.9% | activity change, negative = inhibition [2] 1.37% | activity, negative = inhibition [3] 4.19% | Potency [4] > 20.6 µM

CCOC(=O)c1ccc(NC(=O)CCC(CC)C(=O)O)cc1 (stereo not given)
inactive: activity change, negative = inhibition [1] -2.51% | activity change, negative = inhibition [2] -11.6% | activity, negative = inhibition [3] 3.77% | Potency [4] > 20.6 µM

CCCNC1=C(C)C(=O)CC1
inactive: activity change, negative = inhibition [1] 11.1% | activity change, negative = inhibition [2] -5.45% | activity, negative = inhibition [3] 0.709% | Potency [4] > 20.6 µM

CCCSc1nnc2n(Cc3ccccc3)c(=O)c3c4c(sc3n12)CCC4
inactive: activity change, negative = inhibition [1] 27.1% | activity change, negative = inhibition [2] 0.0627% | activity, negative = inhibition [3] -7.18% | Potency [4] > 20.6 µM

Clc1ccccc1-c1nn2c(-c3ccccn3)nnc2s1
inactive: activity change, negative = inhibition [1] -2.63% | activity change, negative = inhibition [2] -11.1% | activity, negative = inhibition [3] 12.8% | Potency [4] > 20.6 µM

COc1c(O)ccc2cnn(-c3ccccc3C)c(=O)c12
inactive: activity change, negative = inhibition [1] 12.5% | activity change, negative = inhibition [2] -7.24% | activity, negative = inhibition [3] 25.4% | Potency [4] > 20.6 µM

COc1ccc(N2CCN(c3nc4c(c(=O)[nH]c(=O)n4C)n3CCCc3ccccc3)CC2)cc1
inactive: activity change, negative = inhibition [1] 22% | activity change, negative = inhibition [2] -12.3% | activity, negative = inhibition [3] -11% | Potency [4] > 20.6 µM

O=C1CC(c2ccco2)CC(O)=C1C=NCCN1CCN(C2CC(=O)N(c3ccccc3)C2=O)CC1 (stereo not given)
inactive: activity change, negative = inhibition [1] -3.13% | activity change, negative = inhibition [2] -22.1% | activity, negative = inhibition [3] -0.0328% | Potency [4] > 20.6 µM

Cc1cc2c(c(=O)n1CC1CCCO1)C(c1ccc3c(c1)OCO3)C(C#N)=C(N)O2 (stereo not given)
inactive: activity change, negative = inhibition [1] -18.5% | activity change, negative = inhibition [2] -16.1% | activity, negative = inhibition [3] -17.8% | Potency [4] > 20.6 µM

CC1(C)CC(=O)C2=C(C1)OC(N)=C(C#N)C21C(=O)N(CN2CCOCC2)c2ccccc21 (stereo not given)
inactive: activity change, negative = inhibition [1] 15.6% | activity change, negative = inhibition [2] 1.95% | activity, negative = inhibition [3] 5.03% | Potency [4] > 20.6 µM

CC1(C)Cc2c(C#N)c(SCc3nc4ccccc4[nH]3)nc(N3CCOCC3)c2CO1
inactive: activity change, negative = inhibition [1] -22.7% | activity change, negative = inhibition [2] 8.62% | activity, negative = inhibition [3] -16.1% | Potency [4] > 20.6 µM

CC(O)(C#CCN1CCOCC1)c1ccccc1 (stereo not given)
inactive: activity change, negative = inhibition [1] -0.153% | activity change, negative = inhibition [2] 8.45% | activity, negative = inhibition [3] 7.2% | Potency [4] > 20.6 µM

CCOc1cc(C2Nc3ccccc3C(=O)N2c2ccccc2OC)ccc1O (stereo not given)
inactive: activity change, negative = inhibition [1] 18.3% | activity change, negative = inhibition [2] 6.73% | activity, negative = inhibition [3] 5.03% | Potency [4] > 20.6 µM

COc1ccc(/C=N/n2cncn2)cc1COc1ccc(NC(C)=O)cc1
inactive: activity change, negative = inhibition [1] -1.63% | activity change, negative = inhibition [2] 2.89% | activity, negative = inhibition [3] -3.18% | Potency [4] > 20.6 µM

CSc1nc2sc3c(c2c2nnnn12)CCC3
inactive: activity change, negative = inhibition [1] -5.46% | activity change, negative = inhibition [2] -14.8% | activity, negative = inhibition [3] 9.44% | Potency [4] > 20.6 µM

CC1(C)Cc2c(c(N3CCOCC3)nc3snc(Br)c23)CO1
inactive: activity change, negative = inhibition [1] -5.9% | activity change, negative = inhibition [2] -26.2% | activity, negative = inhibition [3] 13.2% | Potency [4] > 20.6 µM
